For 47 compounds, outcome results are on record in PubChem BioAssay AID588849 (Broad Institute, 2011).

This assay concerns the target CAAX prenyl protease 2 (Homo sapiens) (UniProt Q9Y256). Kind of assay: inhibition of Ras-converting CAAX protease Rce1 – biochemical, yeast membranes, quenched-peptide fluorescence, cherry-pick, dose response (AID 588849).

Structures are written as SMILES. Entries with a potency or affinity are not part of this list. The source made the active and inactive calls. The rule behind the calls is not given here.

Chain of CAAX prenyl protease 2 (Homo sapiens) (Q9Y256 whole entry, looked up): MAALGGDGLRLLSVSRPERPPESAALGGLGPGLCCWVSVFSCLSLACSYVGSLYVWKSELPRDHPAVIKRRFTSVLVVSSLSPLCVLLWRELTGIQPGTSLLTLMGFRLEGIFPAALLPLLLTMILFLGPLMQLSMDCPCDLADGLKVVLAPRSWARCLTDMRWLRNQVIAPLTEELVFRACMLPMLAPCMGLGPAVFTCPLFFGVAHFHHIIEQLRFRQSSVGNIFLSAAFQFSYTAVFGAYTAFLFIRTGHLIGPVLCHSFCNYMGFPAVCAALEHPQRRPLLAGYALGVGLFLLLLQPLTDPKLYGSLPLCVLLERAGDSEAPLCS

As for `O=C(CSc1n[nH]c(-c2ccc(S(=O)(=O)N3CCCCC3)cc2)n1)Nc1nccs1`, the call was inactive.
Then `COc1cccc(-c2nc(C#N)c(N3CCN(C(=O)c4ccco4)CC3)o2)c1`, with “inactive”; and `CC(=O)c1c(C)[nH]c(C(=O)OCc2ccc(Br)cc2)c1C`, with “inactive”; and `COc1ccc(C(=O)/C=C/c2ccc(OC)cc2OC)c(O)c1`, with “inactive”.
The value for `CCOC(=O)c1cc2c(=O)n3cccc(C)c3nc2n(CC(C)C)c1=NC(=O)c1ccco1` was “inactive”; that for `Cc1ccc(Nc2nc(-c3ccc(S(=O)(=O)N4CCOCC4)cc3)cs2)cc1Cl` was “inactive”; that for `COC(=O)/C=c1\[nH]c2nnc(C)n2c1=O` was “inactive”.
The value for `COc1ccc(C)cc1NC(=O)CN1C(=O)COc2ccc(S(=O)(=O)N3CCOCC3)cc21` was “inactive”; that for `COC(C/C=C/[C@H](O)[C@@H](C)OCc1ccccc1)OC` was “inactive”.
Turning to `CC(C)C(=O)Nc1cccc(NC(=S)NC(=O)C(c2ccccc2)c2ccccc2)c1`, the compound was called inactive.
Then `N/C(Cc1ccc([N+](=O)[O-])cc1)=N\OC(=O)c1ccc2ccccc2c1`, with “inactive”.
The value for `Cc1ccccc1NS(=O)(=O)c1ccc(C(=O)NCC(c2ccccc2)N(C)C)cc1` (configuration not stated) was “inactive”; that for `CCCCOC(=O)Nc1nc(C)c(C(=O)OCC)s1` was “inactive”; that for `COc1cccc(-c2csc(N3CCN(C(=O)NC45CC6CC(CC(C6)C4)C5)CC3)n2)c1` was “inactive”.
The value for `COc1cccc(-c2cc(C(F)(F)F)n3ncc(S(=O)(=O)c4ccccc4)c3n2)c1` was “inactive”.
On to `Cc1cccc2sc(N(CCN(C)C)C(=O)c3ccc4ccccc4c3)nc12`, for which the result was inactive.
Then `CCCOc1ccccc1C(=O)NCCCC(=O)O`, with “inactive”.
Regarding `CCCN(CCC)CCNC(=O)c1cc2c(-c3ccc(Cl)cc3)nn(C)c2s1`, the result was inactive.
The value for `Cc1cc(N2CCN(C(c3ccccc3)c3ccccc3)CC2)n2ncnc2n1` was “inactive”; that for `CCN(CC)CCCNc1cc(C)nc2cc(-c3cccs3)nn12` was “inactive”; that for `Nc1nnnn1/N=C/c1cccc(OCc2ccccc2Cl)c1` was “inactive”.
The value for `COc1cc(-c2nc3ccccn3c2/N=C/c2cccc(OC)c2O)ccc1O` was “inactive”; that for `CC(C)[C@H](NC(=O)OCc1ccccc1)C(=O)OCC(=O)Nc1c(F)cccc1F` was “inactive”; that for `COc1ccc(N2CCN(C(=O)c3cc(-c4cccs4)nc4ccccc34)CC2)cc1` was “inactive”.
`CC(C)c1cc(=O)oc2c3c4c(cc12)CCCN4CCC3`: the compound was classed as inactive.
The value for `C[C@@]12CCC=C[C@H]1[C@H](c1ccc(/C=C/c3ccccc3)cc1F)N(Cc1ccccc1)C2=O` was “inactive”; that for `COc1ccc(-c2cn3ccccc3n2)cc1[N+](=O)[O-]` was “inactive”; that for `COC(=O)c1ccccc1NC(=O)NCc1cccnc1` was “inactive”.
Then `CCC(=O)Nc1cc(-c2nn(CC(=O)N3CCCCC3)c(=O)c3ccccc23)ccc1N1CCOCC1`, with “inactive”.
Then `O=C(CSc1nc2ccccc2s1)N1N=C(c2cccs2)CC1c1ccc(F)cc1` (configuration not stated), with “inactive”; and `CCOc1ccc(N(CC(=O)NC2CC3CCC2C3)S(=O)(=O)c2ccccc2)cc1` (configuration not stated), with “inactive”; and `CCn1cc(C(=O)NCCO)c(=O)c2cc(F)c(N3CCN(C)CC3)cc21`, with “inactive”.
As for `CCn1cc(/C=C(\NC(=O)c2ccccc2Cl)C(=O)N2CCOCC2)c2ccccc21`, the outcome was inactive.
The value for `O=C(O)CCCC[C@@H]1SC[C@@H]2NC(=O)N[C@@H]21` was “inactive”.
The value for `Cc1cc(C)cc(N2CC(O)=C(c3nc4ccccc4c(=O)[nH]3)C2=N)c1` was “inactive”; that for `CCOc1ccc(NC(=O)CCSc2ccc(C)cc2)cc1` was “inactive”.
The value for `Cc1nc2c(C)cccn2c(=O)c1NC(=O)COc1ccccc1` was “inactive”; that for `CCOC(=O)c1c(C2COc3ccccc3O2)csc1NC(=O)c1ccccc1` (configuration not stated) was “inactive”.
In the case of `CCN(CC)CCCNC(=O)CCc1c(C)n(CC)c2cc(-c3ccccc3OC)nn2c1=O`, the outcome was inactive.
As for `O=C(COC(=O)c1ccccc1Cc1ccccc1)NC1CCS(=O)(=O)C1` (configuration not stated), the result was inactive.
Then `COc1ccc(OC)c(/C=N/NC(=O)Cn2ccnc2C)c1`, with “inactive”; and `Cc1ccc(NS(=O)(=O)c2ccc(NC(=O)N3CCCCC3)cc2)cc1`, with “inactive”.
In the case of `CCS(=O)(=O)Nc1c(C(=O)O)[nH]c2ccccc12`, the result was inactive.
Regarding `COc1cccc(/C=N/NC(=O)c2nnn(-c3nonc3N)c2C(C)C)c1OCc1ccc(F)cc1`, the call was inactive.
The value for `O=C(c1cnc(Cl)c(Cl)c1)N1CCC(Cc2ccccc2)CC1` was “inactive”; that for `Cc1cc(C(=O)N/N=C/c2c3ccccc3cc3ccccc23)n[nH]1` was “inactive”.
The value for `COC(=O)c1sccc1NC(=O)CSc1nnnn1-c1ccccc1C` was “inactive”.
